From PubChem
A selection: hits, their analogues and other compounds. The true share with any hit is near 4.1%.
F508del corr: CFTR F508del correction in bronchial cells | CFBE cells, YFP halide quenching; stimulated with forskolin plus potentiator P3; % fluorescence drop versus neutral controls | activity (quench increase), % at 7.58 µM | 350,000 compounds, 0.36% hits | AID 720511;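 active = mean added fluorescence quench of at least 8% versus neutral control, with both replicates also reaching 8%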;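 note: cells transiently co-express mutant CFTR-F508del with the halide-sensitive YFP; corrector assay measuring rescue of mutant channel to the surface after 24 h compound exposure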
NSD2 HMT inh: blocks human histone methyltransferase NSD2; O96028; NSD2 peptide methylation, AlphaScreen, 120 min; inhibition, % at 12.5 µM; 310,000 compounds, 0.54% hits; AID 743445; in the data active = inhibition above about 50%
Env fusion inh: HIV envelope-mediated fusion inhibition | HeLa-JRFL Env/CEM21 cell fusion, luciferase | inhibition, % at 12.3 µM | 360,000 compounds, 1.1% hits | AID 651610;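 active = mean replicate inhibition score of at least 50 and every replicate individually at or above 50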
PglD inh: blocks C. jejuni PglD acetyltransferase activity; purified PglD enzyme, DTNB colorimetric CoA detection; inhibition, % at 12.5 µM; 360,000 compounds, 0.098% hits; in the data active = inhibition above about 16%, passing the limit was not always enough
ALR H2O2 inh: human ALR oxidase inhibition via reduced H2O2; inhibition, % (concentration not given with the values); 290,000 compounds, 3.8% hits; purified ALR, DTT oxidation, H2O2 HRP-luminol luminescence;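 active = mean replicate inhibition above about 79%, with every replicate also reaching it, limit read from the data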
Casp6 inh: caspase-6 (human) enzyme inhibition; P55212; purified caspase-6, Z-VEID-R110 cleavage fluorescence; inhibition, % at 12.5 µM; 350,000 compounds, 0.53% hits;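 active = mean inhibition across replicates at least about 35%, with every replicate also reaching that limit, limit read from the data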
Target sequence (P55212 24-179 limits assumed): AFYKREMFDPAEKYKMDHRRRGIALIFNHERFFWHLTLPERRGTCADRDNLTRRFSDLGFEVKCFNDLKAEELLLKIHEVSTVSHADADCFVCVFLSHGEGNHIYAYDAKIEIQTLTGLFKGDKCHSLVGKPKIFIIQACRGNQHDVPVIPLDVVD
Target sequence (P55212 194-293 limits assumed): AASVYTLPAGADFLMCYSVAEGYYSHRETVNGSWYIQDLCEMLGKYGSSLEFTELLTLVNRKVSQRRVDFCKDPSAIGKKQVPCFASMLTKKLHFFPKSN
Numbers stand for hits; n = inactive; x = no result shown.

SMILES	F508del corr	NSD2 HMT inh	Env fusion inh	PglD inh	ALR H2O2 inh	Casp6 inh
COc1cccc(C(=O)Nc2ccc3c(c2)C(=O)N(C)C[C@H](OC)[C@@H](C)CN(C)[C@H](C)CO3)c1	n	x	x	n	x	x
CCc1ccc(NC(=O)CSc2nccn(-c3ccc4c(c3)OCCO4)c2=O)cc1	n	n	n	n	x	n
O=C1CSC(c2ccccc2[N+](=O)[O-])N1c1ccccc1 (configuration not stated)	n	n	n	n	99	n
Cc1cccc(N2C(=O)C(O)=C(C(=O)c3cccs3)C2c2ccccc2)n1 (configuration not stated)	n	n	n	x	n	n
CN(C)CC(=O)Nc1ccc2c(c1)[C@@H]1C[C@@H](CC(=O)NCc3ccccc3)O[C@@H](CO)[C@@H]1O2	n	x	n	n	x	n
Brc1ccccc1-n1nnc(-c2nccs2)n1	n	x	n	n	n	n
COCCCn1c(SCc2ccc(OC)cc2)nc2cc(OC)c(OC)cc2c1=N	x	n	57	n	n	x
COc1ccc2c3c([nH]c2c1)[C@@H](CO)N(C(=O)CN(C)C)CC31CN(CC2CCCC2)C1	n	x	x	x	x	n
O=C(Cc1ccc(Cl)cc1)Nc1ncc([N+](=O)[O-])s1	n	n	n	x	x	n
CCN(CC)c1ccc(NC(=O)COC(=O)C23CCC(=O)N2c2ccccc2S3)cc1 (configuration not stated)	x	n	n	n	97	x
CCN(CC)c1ccc([C@H]2[C@@H]3CCCC[C@]3(O)CCN2CC(=O)NCc2ccco2)cc1	n	n	n	n	99	n
Cc1cc(Sc2nnc(/N=C/N(C)C)s2)c2ccccc2n1	n	x	56	n	98	n
O=C(NC[C@@H]1CC[C@@H]2[C@@H](CN2Cc2cc(-c3ccccc3)on2)O1)c1ccc2c(c1)OCO2	n	x	x	x	x	n
C[C@@H]1CN([C@H](C)CO)C(=O)c2cc(NC(=O)CCCN(C)C)ccc2O[C@@H](C)CCCCO[C@H]1CN(C)S(=O)(=O)c1cccs1	n	x	x	x	x	n
Cc1ccc(Oc2nc3ccccn3c(=O)c2/C=C(\C#N)C(=O)NC2CCS(=O)(=O)C2)c(C)c1 (configuration not stated)	n	n	n	n	84	n
CCOC(=O)N1CCC(NC(=O)c2ccc3c(c2)N=C(C)c2c(C)ccc(C)c2S3)CC1	11	n	n	n	n	n
COc1ccc(NC2CCCN(C(=O)CCOc3ccccc3)C2)cc1 (configuration not stated)	n	n	n	n	99.1	n
COc1ccc(-c2ccc3c(c2)O[C@@H](CN(C)C)[C@@H](C)CN([C@@H](C)CO)S3(=O)=O)cc1	n	x	n	n	x	n
CC(=O)N(C)C[C@H]1Oc2ncc(C#Cc3ccccn3)cc2C(=O)N([C@@H](C)CO)C[C@@H]1C	n	x	n	n	x	n
CC(C)(C)c1ccc(C(=O)Nc2sc3c(c2C(=O)O)CCC3)cc1	n	n	81	x	n	n
CC(=O)C1=C(C)NC(C)=C(C(C)=O)C1c1ccccc1	n	n	n	x	n	n
CCN1[C@@H]2c3ccc(-c4ccc(F)cc4)c(=O)n3C[C@@H]2[C@@H](CO)[C@@H]1C(=O)NC1CCC1	n	x	x	x	x	n
Cc1cc(C)nc(Nc2ccc(N3CCOCC3)cc2)n1	x	n	x	x	99	x
COCCNC(=O)C[C@H]1C=C[C@H](NC(=O)NC2CCCC2)[C@H](CO)O1	n	x	n	n	x	n
OC[C@H]1[C@H](c2ccc(-c3ccccc3F)cc2)[C@H]2CN(Cc3cccnc3)CCCCN21	n	x	x	n	x	47.4
SMILES	F508del corr	NSD2 HMT inh	Env fusion inh	PglD inh	ALR H2O2 inh	Casp6 inh
Cc1cccnc1NC(=O)C1CCN(S(=O)(=O)c2ccc3c(c2)CCC(=O)N3)CC1	n	x	n	n	90	n
CCCNC(=O)C[C@H]1CC[C@H]2[C@H](COc3ccc(NC(=O)Cc4ccccc4)cc3C(=O)N2C)O1	n	x	n	n	x	n
COc1ccc(S(=O)(=O)Nc2ccc(N3CCOCC3)cc2)cc1	n	n	n	n	n	n
CCC(C)Nc1nc2c(c(=O)[nH]c(=O)n2C)n1CCOc1ccccc1 (configuration not stated)	n	n	n	n	98	n
CCC(=O)Nc1ccc2ccccc2c1	x	n	x	n	n	x
COc1ccc(C(=O)Nc2ccc(N3CCCC3)cc2)cc1OC	n	n	n	n	99.1	n
